Data taken from PubChem BioAssay AID2291 (The Scripps Research Institute Molecular Screening Center, 2010).
Out of some 16,000 compounds screened, about 75 (0.5%) were called active. No stated cut-off is given here; in the data, active means inhibition above about 30%; inactive means the rest. For the sample, actives were picked, then their nearest neighbours and some compounds at random.

Target: Protein phosphatase methylesterase 1 (Homo sapiens) (UniProt Q9Y570)
Experiment: inhibitors of human PME-1 in Maybridge library (AID 2291)
Settings: recombinant PME-1, FP-Rh probe fluorescence polarization; at 9 µM; hits give high values

Chain of Protein phosphatase methylesterase 1 (Homo sapiens) (Q9Y570 whole entry, looked up): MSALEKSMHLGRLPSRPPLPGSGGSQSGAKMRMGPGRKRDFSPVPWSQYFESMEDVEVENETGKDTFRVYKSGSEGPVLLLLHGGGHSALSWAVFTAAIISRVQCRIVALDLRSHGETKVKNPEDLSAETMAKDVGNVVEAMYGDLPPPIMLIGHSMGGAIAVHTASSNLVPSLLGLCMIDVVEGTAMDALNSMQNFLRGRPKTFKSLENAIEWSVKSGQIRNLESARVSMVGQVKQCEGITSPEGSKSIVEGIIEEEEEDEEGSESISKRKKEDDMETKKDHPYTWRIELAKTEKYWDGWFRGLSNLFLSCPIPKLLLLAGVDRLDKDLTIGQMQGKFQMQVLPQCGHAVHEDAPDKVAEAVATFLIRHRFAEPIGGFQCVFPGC

SMILES	inhibition
O=C1CSC(=S)N1c1ccc(N2CCCCCC2)c(N2C(=O)CSC2=S)c1	-4.27% (inactive)
Cc1cc2nc(C)c(C)nc2cc1C	-1.82% (inactive)
CCCC1NC(=O)NC(C)=C1C(=O)OCC (configuration not stated)	-4.5% (inactive)
O=C(O)c1nccnc1C(=O)O	5.09% (inactive)
O=C(/C(=N\N=C\c1ccc2c(c1)OCO2)c1ccccc1)c1ccccc1	4.75% (inactive)
CSc1c(C#N)c(N)nc(SCC(=O)c2ccc(OC(F)F)cc2)c1C#N	-10.3% (inactive)
FC(F)(F)c1cccc(-n2c(-c3ccncc3)n[nH]c2=S)c1	-4.3% (inactive)
N#CC(Cc1ccccc1)Sc1ccccc1 (configuration not stated)	3.19% (inactive)
COc1ccc(-c2csc(-c3cc(C)on3)n2)cc1	9.36% (inactive)
Cc1ccc(OC(=O)c2nn(-c3ccccc3)nc2C)c([N+](=O)[O-])n1	-1.37% (inactive)
O=[N+]([O-])c1ccc(C2CC2(Br)Br)cc1 (configuration not stated)	0.49% (inactive)
COc1cc(NC(=O)COc2cc(Cl)c(Cl)cc2Cl)cc(OC)c1OC	-4.1% (inactive)
Cc1nc(-c2nnc(SCC(=O)c3ccc(F)cc3)n2C)cs1	3.93% (inactive)
CCOC(=O)c1ccc2nc(C(F)(F)F)cc(N3CCN(Cc4ccccc4)CC3)c2c1	-1.13% (inactive)
Cc1cc(NCc2cccnc2)no1	1.95% (inactive)
C/C(=N\NC(N)=S)c1csc(-c2ccccc2)n1	4.41% (inactive)
COc1cccc(NC(=S)NNC(=S)NC2CC3CCC2C3)c1 (configuration not stated)	5.71% (inactive)
O=c1[nH]c2ccccc2c(=O)n1CCSc1ccc(Cl)cc1	-0.818% (inactive)
COc1cccc(/C=N/NC(=S)Nc2cc(C(F)(F)F)cc(C(F)(F)F)c2)c1O	5.97% (inactive)
Oc1ccccc1C=Nc1ccc(F)cc1	-4.6% (inactive)
CCOC(=O)/C(=N/Nc1ccccc1)C(C)=N	1.95% (inactive)
CC1=C(C(=O)O)N2C(=O)[C@H](NC(=O)[C@@H](N)c3ccccc3)C2SC1 (some centres not stated)	0.953% (inactive)
OC(COc1ccc(F)cc1)(c1ccccc1)c1ccccc1	2.52% (inactive)
OC(COc1ccc(Cl)c(Cl)c1)CN1CCC(Nc2nccc(C(F)(F)F)n2)CC1 (configuration not stated)	-0.258% (inactive)
CSc1nc(N)c2ccccc2n1	4.47% (inactive)
NNC(=O)c1csc(-c2ccc(C(F)(F)F)cn2)n1	4.74% (inactive)

SMILES	inhibition
Cn1c(=O)c(/C(N)=N/OC(=O)c2ccccc2Cl)cn(-c2ccccc2)c1=O	-0.69% (inactive)
CC1CN=C(N(Cc2cccnc2)C(=O)Nc2ccc(Cl)c(Cl)c2)S1 (configuration not stated)	-62.8% (inactive)
CSc1ccc(C(F)(F)F)cc1C(=O)/C=C/N(C)C	-0.344% (inactive)
COc1c(Br)cc(C#N)cc1Br	7.88% (inactive)
O=C1c2cc(S(=O)(=O)Oc3ccccc3)ccc2-c2ccc(S(=O)(=O)Oc3ccccc3)cc21	5.56% (inactive)
COc1ccc(/C=C(\NC(=O)c2ccccc2)C(=O)N/N=C/c2ccc3c(c2)OCO3)cc1	-5.56% (inactive)
O=C(c1cc(-c2cccs2)on1)N1CCCCC1	-4.77% (inactive)
Cc1cc2nsnc2cc1Cl	0.257% (inactive)
CN1CCCCC(C2=C(Cl)C(=O)CCC2)C1=O (configuration not stated)	3.98% (inactive)
O=C1C(Cl)=C(Oc2cc(Cl)c(Cl)cc2Cl)C(=O)c2ccccc21	33.4% (active)
C/C(=N\NC(N)=S)c1cc2cc(Cl)ccc2o1	-1.43% (inactive)
N#Cc1cccnc1NNC(=O)c1ccccc1C(=O)O	-1.06% (inactive)
O=C(Sc1ccccc1)c1ccc(C(F)(F)F)cc1	-0.43% (inactive)
Nc1nc(C23CC4CC(CC(C4)C2)C3)cs1	8.45% (inactive)
CCOC(=O)C(O)(NC(=O)Nc1ccccc1)C(F)(F)F (configuration not stated)	6.03% (inactive)
CN(C)/C=C1/C(=O)NN=C1CSc1ccc(Cl)cc1	4.88% (inactive)
COCCOc1ccc(NC(=S)N2CCOCC2)cc1	-0.885% (inactive)
Cc1c(NC(=O)c2cccnc2)c(=O)n(-c2ccccc2)n1C	2.93% (inactive)
OCCNC(=S)Nc1ccccc1-c1ccccc1	0.487% (inactive)
CCOC(=O)c1c(NC(=S)Nc2ccccc2)sc2c1CCN(C)C2	-2.27% (inactive)
Cn1cc(Br)c(-c2cccc(NC(=O)c3ccccc3Cl)c2)n1	5.94% (inactive)
N#Cc1c(C(F)(F)F)cc(-c2cccs2)nc1N1CCCCC1	-3.16% (inactive)
OC(CN1CCN(c2ccc(C(F)(F)F)cn2)CC1)c1ccc2c(c1)OCCO2 (configuration not stated)	-3.57% (inactive)
COC(=O)c1ccccc1N(C)C(=O)c1cc(OC)c(OC)c(OC)c1	0.643% (inactive)
COc1ccc(COCC(O)CN2CCC(C(N)=O)CC2)cc1 (configuration not stated)	1.38% (inactive)
CC1=CC(=O)C(CCC2=CC(=O)C(C)=CC2=O)=CC1=O	-5.46% (inactive)

SMILES	inhibition
CC1(C)C=Cc2cc(-c3noc(-c4ccccc4)n3)ccc2O1	-23.5% (inactive)
NC(=O)c1cccc2c1OCCO2	6.89% (inactive)
CS/C(N)=N/N=C/c1cccs1	1.26% (inactive)
CC(C)S(=O)(=O)/C(C#N)=C/c1ccccc1OC(F)(F)F	2.58% (inactive)
O=C(Oc1ccccc1N1CCCCC1)c1sc2ccccc2c1Cl	-0.751% (inactive)
CCOC(=O)NN(C(=O)OCC)c1c(C)c(C)c(C)c(C)c1C	-1.33% (inactive)
CCOc1cc(-c2cccs2)nc(N)n1	0.0895% (inactive)
COC(=O)c1scc(S(=O)(=O)Cc2ccco2)c1N/N=C(\C#N)S(=O)(=O)C(C)C	7.89% (inactive)
CCOC(=O)C1=C(C)NC(=O)NC1c1ccc(-c2cccc([N+](=O)[O-])c2)o1 (configuration not stated)	-24.2% (inactive)
NNC(=O)c1ccc(Cl)cc1Cl	15.5% (inactive)
CCOC(=O)c1c(C)nn(-c2ncccc2NC(=O)Nc2cccc(Cl)c2Cl)c1C	37.4% (active)
CSc1nc2c(c(/C=C/c3ccccc3)c1C#N)CCC2	0.0789% (inactive)
CS(=O)(=NC(=O)c1cc2ccccc2o1)c1ccc(Cl)cc1 (configuration not stated)	4.96% (inactive)
CCOC(=O)c1c(-c2ccco2)csc1NC(=O)Nc1ccc(Cl)cc1	-41.9% (inactive)
Nc1ccccc1SCc1cc([N+](=O)[O-])cc2c1OCOC2	5.44% (inactive)
CCOC(=O)/C(C#N)=C/N=C(N/N=C/c1cccs1)SC	-1.55% (inactive)
S=C(SCc1ncon1)N1CCSCC1	-2.3% (inactive)
NNC(=O)c1cc2ccccc2s1	7.18% (inactive)
Cc1nc2cc3c(cc2s1)OCO3	-0.92% (inactive)
O=C1CC(c2ccccc2)C(=O)N1Cc1cccs1 (configuration not stated)	-0.212% (inactive)
O=C(O)C1CC2CC1CCC2O (configuration not stated)	4.17% (inactive)
CCCCc1c(COC)nc(-c2ccc(Cl)cc2)[nH]c1=O	2.14% (inactive)
CC(=O)OC1=CCC2C3CC[C@@]4(C)CC(OC(C)=O)CCC4(C)C3C(OC(C)=O)CC12C (some centres not stated)	-6.54% (inactive)
N#CCSc1ccc2ccccc2c1	3.36% (inactive)
O=S(=O)(Oc1cccc(C(F)(F)F)c1)c1cc(S(=O)(=O)c2ccccc2)cs1	-3.1% (inactive)
N#Cc1cn(C2CCCCC2)c(=O)[nH]c1=O	6.75% (inactive)

SMILES	inhibition
Cc1ccc2oc(=O)n(CC/C(N)=N/OC(=O)c3ccc(C(F)(F)F)nc3C)c2c1	4.33% (inactive)
OC(c1ccncc1)c1c[nH]c2ccccc12 (configuration not stated)	-0.868% (inactive)
Cc1c(-c2cnc(NC(=O)c3ccccc3)s2)sc2ccc(Cl)cc12	-9.03% (inactive)
CC1=NOC(=O)/C1=C\c1ccccc1	3.58% (inactive)
COC(=O)c1cc(OC)c(OC)cc1NC(=O)CSc1ccc(Cl)cc1	5.14% (inactive)
Cn1c(CN2C(=O)CSc3ccc(C(F)(F)F)cc32)nnc1SCC(=O)c1ccccc1	5.25% (inactive)
CCOC(=O)c1c(N/N=C\c2ccccc2O)n[nH]c1C	7.03% (inactive)
O=S(=O)(NC1Cc2ccccc2C1)c1ccc(-c2csnn2)cc1	7.03% (inactive)
O/N=C/c1ccc(F)c(Cl)c1	2.78% (inactive)
NC(=O)c1ccccc1OCCOc1ccccc1C(N)=O	-1.29% (inactive)
O=C(Nc1ccccc1)N1CCN(c2ncnc3sccc23)CC1	1.02% (inactive)
N#Cc1nccnc1N1CCN(c2ccccc2)CC1	1.69% (inactive)
CCOC(=O)c1cnc2c(S(=O)(=O)C(C)C)csc2c1Sc1cccc(Cl)c1	3.84% (inactive)
Fc1ccc(COc2ccc(-c3nnco3)cc2)cc1	4.75% (inactive)
CC(C)(C)c1cc(C(=O)N/N=C/c2ccc([N+](=O)[O-])s2)n[nH]1	4.23% (inactive)
Cc1ccc(/C=c2\sc3nc4ccccc4n3c2=O)o1	7.34% (inactive)
O=C1Nc2ccccc2C12NNC(=S)NN2	65.2% (active)
NNC(=O)CSc1nnc(-c2ccccc2)n1-c1ccccc1	3.4% (inactive)
O=C1c2ccc3c4c(ccc(c24)C(=O)N1c1ccccc1)C(=O)N(c1ccccc1)C3=O	5.87% (inactive)
COc1ccc(-c2ccc(/C=N/NC(=O)CCc3ccc(O)cc3)s2)cc1	-3.06% (inactive)
Cc1nc(C(F)(F)F)ccc1C(=O)NC1CCCc2ccccc21 (configuration not stated)	1.46% (inactive)
O=S(=O)(c1ccc2c(c1)OCCO2)N1CCN(c2ccc(C(F)(F)F)cn2)CC1	27.1% (inactive)
COC(=O)c1sccc1Oc1ccc(Cl)cc1[N+](=O)[O-]	2.05% (inactive)
O=C(NNc1ccccc1C(F)(F)F)NS(=O)(=O)c1ccc(Cl)cc1	5.25% (inactive)
